PubChem BioAssay (NCATS)
Records with an inconclusive call do not appear. A call without a number means that no potency is given here. Active and inactive are the calls of the source. Calls follow the shape of the dose curve; as a rule, active = well fitted inhibition curve with a large enough effect; inconclusive = small, poorly fitted or top-dose-only effect; inactive = flat fitted curve, though single readings scatter.

The molecules below were run against Aldehyde dehydrogenase, mitochondrial (Homo sapiens) (UniProt P05091) (assay: qHTS for Inhibitors of the Aldehyde Dehydrogenase Family (ALDH2) Primary screen (AID 2061308; also: nearly all actives have a fitted effect of over 55% in size)). Details: ALDH2 enzyme inhibition qHTS, 1536-well; series mostly up to 56 µM.

Compound | Potency
Cc1ccsc1CN(C)c1ncnc2ccc(-c3ccc(C(=O)N(C)C)o3)cc12 | inactive
NC(Cc1c[nH]c2ccc(O)cc12)C(=O)O (stereo not given) | inactive
COc1ccc(-c2nc(-c3cccc(C(=O)O)c3)no2)cc1 | inactive
C=C1CC[C@@H]2[C@](C)(CO)[C@H](O[C@@H]3O[C@H](CO)[C@@H](O)[C@H](O)[C@H]3O)CC[C@@]2(C)[C@@H]1C/C=C1/C(=O)OC[C@H]1O | inactive
Cc1ccnc(NC(=S)N2CCN(c3ccc(Br)cc3)CC2)c1 | inactive
Oc1c(CNc2ccccc2)cc(COCc2ccccc2)c2cccnc12 | inactive
O=C(O)c1ccc(-c2noc(-c3ccc(Cl)cc3)n2)cc1 | inactive
CCCn1c(-c2ccc(F)cc2)nc2c(N3CCN(CCn4ccnc4)CC3)nc(C)nc21 | inactive
N#Cc1nc(NCC(F)F)c2ncn(-c3cccc(Cl)c3)c2n1 | inactive
CN(C)C1CCN(Cc2cc(COCc3ccccc3)c3cccnc3c2O)C1 (stereo not given) | inactive
OC/C=C/c1ccc(O[C@@H]2O[C@H](CO)[C@@H](O)[C@H](O)[C@H]2O)cc1 | inactive
Cc1ccc(-c2ccc(CNc3nc(-c4ccccc4C(C)C)nc4ccsc34)cc2)cn1 | inactive
Cc1ccc(-c2ccc(=O)n(CC(=O)NCc3ccccc3)n2)cc1 | inactive
N#Cc1cccc(CSc2nc3ncc(Br)cc3[nH]2)c1 | inactive
CC1=CC2=C(C)C(=O)[C@](C)(O)[C@H](O)C2=CO1 | inactive
Fc1cc(Nc2nc(-c3ccncc3)nc3ccccc23)ccc1OC(F)(F)F | inactive
Cn1c2cc(Br)sc2c2cnn(Cc3c(F)cccc3Cl)c(=O)c21 | inactive
Oc1ccc(CNc2ccccc2C(F)(F)F)c2cccnc12 | inactive
COc1cccc(Cn2ncc3c4sc(B(O)O)cc4n(C)c3c2=O)c1 | inactive
C=C1/C(=C/C=C2\CCC[C@]3(C)[C@@H]([C@H](C)/C=C/[C@@H](C)C(C)C)CC[C@@H]23)C[C@@H](O)C[C@@H]1O | inactive

Compound | Potency
COc1ccc(-c2ccc3c(N4CCOCC4)nc(N4CC(C)OC(C)C4)nc3n2)cc1CO (stereo not given) | inactive
C=C1CCC2C(C)(CO[C@@H]3O[C@H](CO)[C@@H](O)[C@H](O)[C@H]3O)C(O)CCC2(C)C1C(=O)CC1=CCOC1=O (stereo not given in full) | inactive
CC(=O)c1ccc(N2CCN(C(=O)c3ccc4c(c3)CCC(=O)N4)CC2)cc1 | inactive
Cc1ccc(-c2ccc(=O)n(CC(=O)NCCc3ccccc3)c2)cc1 | inactive
Cc1ccc(-c2ccc(=O)n(CC(=O)NCCc3ccncc3)n2)cc1 | inactive
COc1ccc(C(=O)OC2C3C=COC(OC4OC(CO)C(O)C(O)C4O)C3C3(CO)OC23)cc1OC (stereo not given) | inactive
COc1cccc(CNc2ccc(S(=O)(=O)Nc3ccccn3)cc2)c1O | inactive
C/C(=C\c1ccccc1)C1Nc2cccc3cccc(c23)N1 | inactive
O=C(O)c1ccc(-c2noc(-c3ccccc3Cl)n2)cc1 | inactive
COc1ccc2nc(-c3cccc(C)c3)sc2c1 | inactive
COc1ccc(-c2nc(-c3ccc(C(=O)O)cc3)no2)cc1 | inactive
O=C(O)c1cccc(-c2noc(-c3ccc(C(F)(F)F)cc3)n2)c1 | inactive
Fc1ccccc1-c1nc(-c2cccc(-c3nn[nH]n3)c2)no1 | inactive
FC(F)(F)c1cc(Cl)cc(-c2ccc(CNc3nc(-c4ccccc4C(F)(F)F)nc4ccccc34)cc2)c1 | inactive
O=C(O)c1cccc(-c2noc(-c3ccccc3Cl)n2)c1 | inactive
COc1cc(OC)c(C(CC(=O)N2CC(C)CC(C)C2)c2ccc3c(c2)OCO3)c(OC)c1 (stereo not given) | inactive
COc1cccc(-c2nc(-c3cccc(C(=O)O)c3)no2)c1 | inactive
Cn1cc(CCn2cnc(-c3cnn(C)c3)c2-c2ccc(C#N)cc2)cn1 | inactive
Cc1ccc(-c2ccc(=O)n(CC(=O)NCCCc3ccco3)n2)cc1 | inactive
CC(C)(C)OC(=O)N1CCN(c2ccc(NCc3ccoc3-c3ccc(C#N)cc3)cc2)CC1 | inactive
